Test results taken from PubChem BioAssay AID743482 (Broad Institute, 2014).
The source made the active and inactive calls.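 The calls were made as follows: active = falling viability signal whose fitted half-maximal concentration is at most twice the highest tested dose; inconclusive = flat fit with a moderate drop, or a poor curve fit; inactive = the rest.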

Test: cytotoxicity in HepG2 cells, dose response, cytotoxicity control, cell-based, CellTiter-Glo luminescence, dry powder (AID 743482)
Conditions: HepG2 viability, ATP luminescence, 72 h; series mostly up to 26 µM

Compound	outcome
C[C@H]1CCCCO[C@@H](CN(C)C(=O)Nc2ccc(C(F)(F)F)cc2)[C@@H](C)CN([C@@H](C)CO)C(=O)c2cc(NC(=O)CCC(F)(F)F)ccc2O1	inactive
CC(C)(C)c1ccc(-c2nc(-c3ccncc3)no2)cc1	inactive
C[C@H](CO)N1C[C@H](C)[C@H](CN(C)C(=O)Nc2ccc(C(F)(F)F)cc2)OCCCC[C@H](C)Oc2ccc(NC(=O)NC3CCCCC3)cc2C1=O	inactive
C[C@@H]1CCCCO[C@@H](CN(C)C(=O)Nc2cccc3ccccc23)[C@H](C)CN([C@H](C)CO)C(=O)c2cc(NC(=O)C3CCCCC3)ccc2O1	inactive
C[C@@H]1CCCCO[C@@H](CN(C)C(=O)Nc2cccc3ccccc23)[C@@H](C)CN([C@@H](C)CO)C(=O)c2cc(NC(=O)C3CCCCC3)ccc2O1	inactive
C[C@H]1CCCCO[C@H](CN(C)C(=O)Nc2cccc3ccccc23)[C@@H](C)CN([C@@H](C)CO)C(=O)c2cc(NC(=O)C3CCCCC3)ccc2O1	inactive
C[C@H]1CCCCO[C@@H](CN(C)C(=O)Nc2cccc3ccccc23)[C@@H](C)CN([C@@H](C)CO)C(=O)c2cc(NC(=O)C3CCCCC3)ccc2O1	inactive
C[C@H](CO)N1C[C@H](C)[C@H](CN(C)C(=O)Nc2ccccc2)OCCCC[C@H](C)Oc2ccc(NC(=O)NC3CCCCC3)cc2C1=O	inactive
C[C@H]1CCCCO[C@@H](CN(C)C(=O)Nc2ccccc2)[C@@H](C)CN([C@@H](C)CO)C(=O)c2cc(NC(=O)NC3CCCCC3)ccc2O1	inactive
C[C@H](CO)N1C[C@H](C)[C@H](CN(C)C(=O)Nc2ccccc2F)OCCCC[C@H](C)Oc2ccc(NC(=O)C3CCCCC3)cc2C1=O	inactive
C[C@H](CO)N1C[C@H](C)[C@H](CN(C)C(=O)Nc2ccc(F)cc2)OCCCC[C@H](C)Oc2ccc(NC(=O)Nc3ccccc3)cc2C1=O	inactive
C[C@H](CO)N1C[C@H](C)[C@@H](CN(C)C(=O)Nc2cccc3ccccc23)OCCCC[C@H](C)Oc2ccc(NC(=O)C3CCCCC3)cc2C1=O	inactive
C[C@H](CO)N1C[C@H](C)[C@H](CN(C)C(=O)Nc2ccccc2)OCCCC[C@H](C)Oc2ccc(NC(=O)C3CCCCC3)cc2C1=O	inactive
C[C@H](CO)N1C[C@H](C)[C@H](CN(C)C(=O)Nc2ccc3c(c2)OCO3)OCCCC[C@H](C)Oc2ccc(NC(=O)NC3CCCCC3)cc2C1=O	inactive
C[C@@H]1CCCCO[C@H](CN(C)C(=O)Nc2cccc3ccccc23)[C@H](C)CN([C@H](C)CO)C(=O)c2cc(NC(=O)C3CCCCC3)ccc2O1	inactive
C[C@H](CO)N1C[C@H](C)[C@H](CN(C)C(=O)Nc2ccccc2)OCCCC[C@H](C)Oc2ccc(NC(=O)Nc3ccc4c(c3)OCO4)cc2C1=O	inactive
C[C@H]1CCCCO[C@@H](CN(C)S(=O)(=O)c2ccc(Cl)cc2)[C@@H](C)CN([C@@H](C)CO)C(=O)c2cc(NC(=O)NC3CCCCC3)ccc2O1	inactive
COc1ccc(S(=O)(=O)N(C)C[C@@H]2OCCCC[C@H](C)Oc3ccc(NS(=O)(=O)c4ccc(F)cc4)cc3C(=O)N([C@@H](C)CO)C[C@@H]2C)cc1	inactive
C[C@@H]1CCCCO[C@@H](CN(C)C(=O)Nc2cccc3ccccc23)[C@@H](C)CN([C@H](C)CO)C(=O)c2cc(NC(=O)C3CCCCC3)ccc2O1	inactive
C[C@H](CO)N1C[C@H](C)[C@H](CN(C)C(=O)Nc2ccc(F)cc2)OCCCC[C@H](C)Oc2ccc(NC(=O)NC3CCCCC3)cc2C1=O	inactive
C[C@H](CO)N1C[C@H](C)[C@H](CN(C)C(=O)Nc2ccc(F)cc2)OCCCC[C@H](C)Oc2ccc(NC(=O)C3CC3)cc2C1=O	inactive
CC(=O)Nc1ccc2c(c1)C(=O)N([C@H](C)CO)C[C@H](C)[C@H](CN(C)C(=O)Nc1ccc(F)cc1)OCCCC[C@H](C)O2	inactive
C[C@H](CO)N1C[C@H](C)[C@H](CN(C)C(=O)Nc2cccc3ccccc23)OCCCC[C@H](C)Oc2ccc(NC(=O)CCC(F)(F)F)cc2C1=O	inactive
C[C@@H]1CN([C@H](C)CO)C(=O)c2cc(NC(=O)C3CCCCC3)ccc2O[C@@H](C)CCCCO[C@H]1CN(C)C(=O)Nc1cccc2ccccc12	inactive
C[C@H](CO)N1C[C@H](C)[C@H](CN(C)C(=O)Nc2ccc(Cl)cc2)OCCCC[C@H](C)Oc2ccc(NC(=O)C3CCCCC3)cc2C1=O	inactive
C[C@H](CO)N1C[C@H](C)[C@H](CN(C)C(=O)Nc2cccc3ccccc23)OCCCC[C@H](C)Oc2ccc(NC(=O)c3ccccc3)cc2C1=O	inactive
